High-throughput results from PubChem.
3T3 cytotox – Cytotoxic Profiling in NIH 3T3 Cell Line of Diverse Libraries Using Quantitative High-Throughput Screening | NIH 3T3 viability, CellTiter-Glo ATP luminescence, 48-72 h | Potency, µM (titrated, usually from 96.7 µM), for inactives: at the top dose activity change, negative = cytotoxicity, actives largely listed as inhibitors | hit rate 4.3% among 94,000; also: nearly all actives have a fitted effect of over 55% in size
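First NIH 3T3 cells are plated at 400 cells/well; next compound is pinned in; then plates incubate 48 or 72 hr at 37 °C; finally CellTiter-Glo is added and luminescence read after 10 min.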
NPR1 antag – Natriuretic polypeptide receptor (hNpr1) antagonism - Primary qHTS; Atrial natriuretic peptide receptor 1 (Homo sapiens), P16066; HEK293 hNpr1 GloSensor cGMP, ANP-stimulated luminescence; Potency, µM (highest dose often 46.3 µM), for inactives: at the highest dose activity change, negative = inhibition, actives largely listed as inhibitors; hit rate 1.6% among 76,000; AID 1347048, 2019; calls by dose curve; also: nearly all actives have a fitted effect of over 60% in size
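HEK293 cells stably expressing human Npr1 and cGMP GloSensor pGS-40F, loaded 2 h with 2% GloSensor reagent, given compound 30 min at room temperature. Luminescence read before and 20 min after 0.1 nM hNppA.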
FLuc inh – Firefly luciferase inhibition profiling of diverse chemical library using quantitative high-throughput screening; purified P. pyralis luciferase, luminescence, biochemical; hit rate 2.5% among 76,000; Potency, µM (top dose mostly 115 µM), actives largely listed as inhibitors; Luciferin 4-monooxygenase (Photinus pyralis), P08659; also: nearly all actives have a fitted effect of over 65% in size
Target sequence (P08659 whole entry, looked up): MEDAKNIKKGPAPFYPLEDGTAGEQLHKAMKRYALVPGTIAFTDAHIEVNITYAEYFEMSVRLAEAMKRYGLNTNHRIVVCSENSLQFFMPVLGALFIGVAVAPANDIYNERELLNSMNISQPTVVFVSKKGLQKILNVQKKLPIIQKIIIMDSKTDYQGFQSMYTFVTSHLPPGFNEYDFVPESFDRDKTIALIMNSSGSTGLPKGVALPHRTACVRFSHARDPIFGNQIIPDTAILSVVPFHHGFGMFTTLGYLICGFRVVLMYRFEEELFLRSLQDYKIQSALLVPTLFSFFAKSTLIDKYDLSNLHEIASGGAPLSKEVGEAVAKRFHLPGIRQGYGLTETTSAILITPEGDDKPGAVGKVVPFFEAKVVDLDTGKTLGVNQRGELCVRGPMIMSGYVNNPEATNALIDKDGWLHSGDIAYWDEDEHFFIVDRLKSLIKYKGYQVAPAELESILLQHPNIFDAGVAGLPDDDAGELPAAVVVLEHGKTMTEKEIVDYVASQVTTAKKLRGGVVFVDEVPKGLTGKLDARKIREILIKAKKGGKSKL
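Biochemical qHTS: compound (6-point titration) added to 10uM D-luciferin plus 10uM ATP in Tris acetate pH 7.5 buffer with Mg, Tween-20 and BSA, then purified enzyme at 10nM; light output imaged.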
HEK cytotox – Cytotoxic Profiling in HEK 293 Cell Line of Diverse Libraries Using Quantitative High-Throughput Screening; HEK 293 viability, ATP luminescence (CellTiter-Glo), 48-72 h; Potency, µM (highest dose often 115 µM), inactives show top-dose activity change, negative = cytotoxicity, usual class: inhibitors; hit rate 6.6% among 94,000; AID 1345083, 2018; also: nearly all actives have a fitted effect of over 60% in size
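Cells seeded first (HEK 293, 250 cells/well), then compound added by pintool. Incubation ran 48 or 72 hr at 37 degree Celsius. CellTiter-Glo was added and luminescence imaged after 10 min at room temperature.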
* marks the source's active call; other numbers are inactive results; [ ] = remark or other dose. Hits are enriched below; roughly 11% of the tested compounds scored in any of these assays. Unless noted, calls follow the shape of the dose curve; as a rule, active = well fitted curve in the direction sought with a large enough effect; inconclusive = small, poorly fitted or top-dose-only effect, or another doubt; inactive = no such curve, though single readings can be large; an effect the other way counts as inactive or inconclusive. % is scaled to controls: 0 for no effect and ±100 for the full control effect; potency is read from the fitted curve at half-maximal effect.

How did Cc1nn2c(c1-c1ccnn1C(C)C)N(Cc1ccc3c(c1)CCO3)CCC2 do in these assays?
3T3 cytotox: 32µM*; NPR1 antag: -2%[70.6 µM]; FLuc inh: inactive; HEK cytotox: inconclusive

What do the screens show for `O=C(Nc1cc(-c2cccnc2)nn1-c1ccccc1)c1ccc(C(F)(F)F)cc1`?
3T3 cytotox: 32µM*; HEK cytotox: inconclusive

What do the screens show for `COc1ccccc1C(=O)NCc1nnc2c(-c3nc(C4CC4)no3)cccn12`?
3T3 cytotox: -20%; NPR1 antag: -3%; FLuc inh: inactive; HEK cytotox: -17%

How did O=C(Nc1ccc2ncnc(N3CCCC3)c2c1)c1cccc(Br)c1 do in these assays?
3T3 cytotox: 14µM*; NPR1 antag: -29%; FLuc inh: inactive; HEK cytotox: 18µM*

How did Cn1ccc(NC(=O)C2(C)COCc3cnc(Nc4ccccc4)nc32)n1 (centres undefined) do in these assays?
3T3 cytotox: inconclusive; NPR1 antag: 0%[70.6 µM]; FLuc inh: inactive; HEK cytotox: inconclusive

Results for CCCOc1ccc(CN2C[C@@H](CO)[C@H](c3ccccn3)C2)cc1 ?
3T3 cytotox: -25%; NPR1 antag: -12%; FLuc inh: inactive; HEK cytotox: inconclusive

What do the screens show for `CC(C)C[C@@H]1N[C@H](C(=O)NCC2CC2)Cc2cn(Cc3cccnc3)c3cccc1c23`?
3T3 cytotox: inconclusive; NPR1 antag: -28%[70.6 µM]; FLuc inh: inactive; HEK cytotox: inconclusive

What do the screens show for `COc1ccc([C@H]2C[C@@H](O)[C@@H](O)[C@@H]2NC(=O)Nc2ccc(C(F)(F)F)cc2)cc1`?
3T3 cytotox: 25µM*; NPR1 antag: inconclusive; FLuc inh: inactive; HEK cytotox: inconclusive

Results for CCn1ncc(N2CCCC(CC(=O)N(C)C3CCN(C)CC3)C2)cc1=O (centres undefined) ?
3T3 cytotox: -4%; HEK cytotox: inactive

How did Cc1cc(C(=O)NC2CCNCC2)c2c(C3CCCN3)noc2n1 (centres undefined) do in these assays?
3T3 cytotox: -13%; HEK cytotox: -23%

What do the screens show for `Cc1nc(-c2ccc(F)cc2)n(Cc2cccc(C(F)(F)F)c2)c(=O)c1CCO`?
3T3 cytotox: inconclusive; NPR1 antag: -7%; FLuc inh: inactive; HEK cytotox: 45µM*

Results for COC(=O)N1CCC(C(=O)N2CCC(N3CCOCC3=O)CC2)CC1 ?
3T3 cytotox: inactive; HEK cytotox: 5%

What do the screens show for `Cc1ccc(CC2CCOC3(CCN(C(=O)c4cccc(C#N)c4)CC3)C2)cc1` (centres undefined)?
3T3 cytotox: inconclusive; NPR1 antag: inconclusive; FLuc inh: inactive; HEK cytotox: 50µM*

How did COc1cc(Cl)c(C)cc1NC(=O)Cn1cccc1-c1nc(-c2ccc3c(c2)OCO3)no1 do in these assays?
3T3 cytotox: -16%; NPR1 antag: 2%; FLuc inh: inactive; HEK cytotox: -20%

Results for CN(Cc1cccnc1)c1nc2c(c(=O)[nH]1)CCN(Cc1ccccc1C(F)(F)F)CC2 ?
3T3 cytotox: inconclusive; NPR1 antag: inconclusive; FLuc inh: inactive; HEK cytotox: 20µM*

How did CCOC(=O)c1cccc(NC(=O)c2ccc3c(c2)N(CC)C2CCCCN2C3=O)c1 (centres undefined) do in these assays?
3T3 cytotox: 40µM*; NPR1 antag: -28%; FLuc inh: inactive; HEK cytotox: 40µM*

Results for CC(C)c1nc2c(c(-c3ccc(O)cc3)n1)CN(Cc1ccc(C(F)(F)F)cc1)CC2 ?
3T3 cytotox: inconclusive; NPR1 antag: 2%; FLuc inh: inactive; HEK cytotox: 40µM*

Results for Cc1nnc2ccc(N3CCCN(C(=O)c4cccc(Cl)c4)CC3)nn12 ?
3T3 cytotox: -13%; HEK cytotox: inactive

Results for CN(Cc1ccccc1)C(=O)CN1C(=O)COc2ccc(C(=O)COc3ccc(F)cc3)cc21 ?
3T3 cytotox: inconclusive; NPR1 antag: -1%; FLuc inh: inactive; HEK cytotox: 20µM*

What do the screens show for `Cc1noc2c(N3CC[S+](=O)([O-])CC3)cc(-c3ccccc3)nc12`?
3T3 cytotox: inconclusive; NPR1 antag: 12%[70.6 µM]; FLuc inh: inactive; HEK cytotox: 2%[172 µM]

How did CC(C)c1nc2c(c(-c3ccc(Cl)cc3)n1)CCN(CC1CC1)CC2 do in these assays?
3T3 cytotox: -23%; HEK cytotox: -39%

How did O=C1Nc2ccccc2O[C@H]2C[C@@H]1N(Cc1ccc(C(F)(F)F)cc1)C2 do in these assays?
3T3 cytotox: inconclusive; NPR1 antag: inconclusive; FLuc inh: inactive; HEK cytotox: 71µM*

How did COc1ccc(C(=O)N2CCC(CCn3c(C)cnc3-c3cccnc3)CC2)cc1 do in these assays?
3T3 cytotox: inconclusive; HEK cytotox: -30%

Results for CC(C)n1nccc1S(=O)(=O)N[C@@H]1[C@@H](Cc2ccccc2)[C@H]2OCC[C@@H]12 ?
3T3 cytotox: inconclusive; NPR1 antag: inconclusive; FLuc inh: inactive; HEK cytotox: inconclusive

What do the screens show for `Cc1ccc(C2=NC3(CCN(C(=O)Cc4ccc(Cl)cc4)CC3)ON2)cc1`?
3T3 cytotox: -21%; NPR1 antag: -3%; FLuc inh: inactive; HEK cytotox: -25%

Results for Cc1ccc(C)c([S+](=O)([O-])c2nnn3c2nc(NCc2ccncc2)c2ccccc23)c1 ?
3T3 cytotox: inconclusive; HEK cytotox: -20%

What do the screens show for `CC(=O)Nc1ccc(CN2C(=O)OC3(CCN(Cc4ccc(C(C)C)cc4)CC3)C2(C)c2ccccc2)cc1` (centres undefined)?
3T3 cytotox: 35µM*; NPR1 antag: -2%; FLuc inh: inactive; HEK cytotox: inconclusive

How did CC(C)c1nc2c(c(-c3ccc(O)cc3)n1)CN(Cc1ccc(N(C)C)cc1)CC2 do in these assays?
3T3 cytotox: -29%; NPR1 antag: 8%; FLuc inh: inactive; HEK cytotox: 79µM*

How did O=C1c2cnc(-c3cccnc3)nc2OCCN1Cc1ccccc1 do in these assays?
3T3 cytotox: -17%[138 µM]; NPR1 antag: -6%[70.6 µM]; FLuc inh: inactive; HEK cytotox: inconclusive

Results for CC(=O)NCc1nnc2n1C(C(=O)NCCCc1ccccc1)CC2 (centres undefined) ?
3T3 cytotox: -10%[138 µM]; HEK cytotox: -14%[172 µM]

What do the screens show for `COCCN1C(=O)CCc2cc(NC(=O)c3ccc(OC(F)(F)F)cc3)ccc21`?
3T3 cytotox: inconclusive; NPR1 antag: -8%; FLuc inh: inconclusive; HEK cytotox: inconclusive

How did FC(F)(F)c1ccc(-c2cnc([C@@H]3COCCN3Cc3ccccn3)[nH]2)cc1 do in these assays?
3T3 cytotox: 40µM*; NPR1 antag: -6%[70.6 µM]; FLuc inh: inactive; HEK cytotox: 56µM*

Results for O=C(Nc1ccc(F)c(Cl)c1)c1cnc(-c2ccccc2)nc1-c1ccncc1 ?
3T3 cytotox: 25µM*; NPR1 antag: inconclusive; FLuc inh: inactive; HEK cytotox: 35µM*
